Source: PubChem
RORg inh: ROR gamma (mouse) transcription inhibition; P51450; Drosophila S2 Gal4-RORgamma UAS-luciferase reporter, 20 h; Potency, µM (doses to about 53.6 µM), actives largely listed as inhibitors; hit rate 5.4% among 310,000; AID 2551; also: nearly all actives have a fitted effect of over 60% in size
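In this cell-based reporter format, copper sulfate (700 uM final) drives Gal4–ROR gamma fusion expression from a metallothionein promoter in Drosophila Schneider cells; compounds preincubated 1 hr, reporter read after 20 hr at ambient temperature.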
PKM2 act: activators of human pyruvate kinase M2; P14618; purified PKM2, Kinase-Glo ATP luminescence, activation; response scale: 0% is enzyme alone, no compound; Potency, µM (doses to about 57.5 µM), hits mostly activators; hit rate 0.34% among 260,000; AID 1631; also: nearly all actives have a fitted effect of over 55% in size
Target sequence (P14618 whole entry, looked up): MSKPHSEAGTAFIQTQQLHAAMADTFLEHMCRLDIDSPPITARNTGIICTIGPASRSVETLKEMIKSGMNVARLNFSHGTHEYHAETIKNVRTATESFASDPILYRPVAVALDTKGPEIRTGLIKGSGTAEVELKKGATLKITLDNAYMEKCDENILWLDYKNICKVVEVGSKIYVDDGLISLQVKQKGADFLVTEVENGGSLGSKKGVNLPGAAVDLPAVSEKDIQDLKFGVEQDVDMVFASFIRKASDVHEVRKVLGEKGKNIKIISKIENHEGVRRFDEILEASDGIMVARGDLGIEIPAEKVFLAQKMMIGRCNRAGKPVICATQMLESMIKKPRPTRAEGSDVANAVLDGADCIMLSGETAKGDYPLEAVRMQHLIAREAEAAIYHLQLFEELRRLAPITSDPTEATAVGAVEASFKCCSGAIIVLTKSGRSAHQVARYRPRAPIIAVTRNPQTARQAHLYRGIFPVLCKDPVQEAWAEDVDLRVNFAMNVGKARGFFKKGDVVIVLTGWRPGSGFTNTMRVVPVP
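Purified hPK-M2 (>95% pure) converted ADP (0.1 mM final) to ATP with 0.5 mM PEP in 50 mM imidazole pH7.2, KCl, MgCl2, Tween 20, BSA; 1 h at room temperature. ATP detected by Kinase-Glo luminescence.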
Six1-Eya2 inh: inhibitors of human Six1/Eya2 interaction; Q15475+O00167; AlphaScreen GST-Six1/His-Eya2 binding, biochemical; active compounds read low; activity change, % (concentration not given with the values); hit rate 0.56% among 360,000; AID 651725; in the data active = activity change below about -65%; inconclusive = mostly about -30% to -63%
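AlphaScreen luminescence read after one hour at 37 °C in darkness. Pin-transferred compounds met GST-Six1 and His-Eya2 protein (5X stock 250 nM/500 nM) plus glutathione donor and Ni-chelate acceptor beads (5X, 50 ug/mL).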
CtBP-E1A blk: CtBP/E1A binding inhibition | AID 651724 | activity change, % (no concentration beside the values) | AlphaScreen GST-E1A/His-CtBP binding, 1536-well; active compounds read low | hit rate 0.49% among 340,000; in the data active = activity change below about -65%; inconclusive = mostly about -30% to -63%
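Protein mix (5X: 125 nM each GST-E1A, His-CtBP) was incubated with pinned compound 2 h at 37 deg C in dark, in 50 mM Tris pH 8.0 buffer with 300 mM NaCl. Glutathione donor and nickel acceptor beads followed; AlphaScreen signal read after 1 h.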
VP16 counter: inhibits Gal4-VP16 luciferase reporter, ROR gamma counter-screen; Drosophila S2 Gal4-VP16 UAS-luciferase, luminescence, 20 h; Potency, µM (highest dose often 53.6 µM), usual class: inhibitors; hit rate 3.5% among 310,000; AID 2546;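 also: Gal4-VP16 expression switched on by copper sulfate through the metallothionein promoter; nearly all actives have a fitted effect of over 50% in size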
Numbers stand for hits; i = inactive; ? = inconclusive; nt = not tested or not shown; [ ] = remark or other dose. Only some compounds are listed: those with a hit (about 5.6% of all), similar ones and a draw of the others. Unless noted, calls follow the shape of the dose curve; as a rule, active = well fitted curve in the direction sought with a large enough effect; inconclusive = small, poorly fitted or top-dose-only effect, or another doubt; inactive = no such curve, though single readings can be large; an effect the other way counts as inactive or inconclusive.

SMILES	RORg inh	PKM2 act	Six1-Eya2 inh	CtBP-E1A blk	VP16 counter
C=CCN(CC=C)c1cnn(-c2nc3ccccc3[nH]2)c(=O)c1Cl	i	i	i	i	i
CCN1CCN(c2cc(C)c3cc(NC(=S)N4CCN(c5ccccc5)CC4)ccc3n2)CC1	?	i	i	i	i[10 µM]
O=C([C@H]1O[C@@H](n2ccc(=O)[nH]c2=O)[C@H](O)[C@@H]1O)N1CCSC1	nt	nt	i	i	nt
O=C(NC1CC1)c1sc2ccccc2c1Cl	i	nt	i	i	i
C[C@H](NC(=O)[C@@H]1Cc2ccccc2CN1C(=O)OC(C)(C)C)C(=O)NCc1ccco1	i	nt	i	i	i
O=C1NC(=S)S/C1=C\C=C\c1ccc([N+](=O)[O-])o1	5.62µM	i	?	?	4.47µM
Cc1c(CCC(=O)N[C@@H](CC(C)C)C(=O)O)c(=O)oc2cc3oc4c(c3cc12)CCCC4	0.631µM	nt	i	nt	?
O=C(COc1ccc([N+](=O)[O-])cc1Cl)N1CCc2ccccc21	nt	nt	i	i	nt
CCOC(=O)c1ccc(NC(=O)C(=O)NCCc2ccc(OC)cc2)cc1	i	i	i	i	i
Cc1ccc(/C=C/C(=O)Nc2nc3ccccc3[nH]2)cc1	5.6µM	i	i	i	?
CC(C)C1S/C(=N/N=C/c2cccs2)NC1=O (stereo unspecified)	0.316µM	i	i	i	0.891µM
CCN1CCN(Cc2ccc(NC(=O)c3cc(NC(=O)C(=O)c4c[nH]c5ccccc45)cc(OC)c3)cc2C(F)(F)F)CC1	?	i	i	i	?
CCCn1c(C(C)Nc2nc(-c3ccc(OC)cc3)cs2)nc2ccccc21 (stereo unspecified)	7.9µM	i	i	i	?
Cc1ccc(NC(=S)Nc2cccc3cnccc23)cc1	?	i	i	nt	?
O=C(O)c1cccc2c1C(=O)c1ccccc1C2=O	i	i	i	i	i
CCc1nc2oc3cc(OC)ccc3c(=O)c2c(=O)n1Cc1ccco1	i	25.1µM	i	i	i
CC(NC(=S)Nc1ccc(F)cc1)c1ccccc1 (stereo unspecified)	7.1µM	i	i	i	7.9µM
O=[N+]([O-])c1cc(Cl)cc(/C=N/NC(=S)Nc2ccc(S(=O)(=O)N3CCOCC3)cc2)c1O	i	i	-91	-98	i
O=C(C[C@@H]1C/C=C\CCCC(=O)OC[C@@H]2CCCN2C1=O)N[C@@H](CO)Cc1ccccc1	nt	nt	i	i	nt
Cc1ccc(C(=O)O)cc1NC(=S)NCCc1ccccc1	i	i	i	i	i
COC(=O)CC1C(=O)NCCN1C(=O)CSc1nc2ccccc2c(=O)n1CC(C)C (stereo unspecified)	11.2µM	i	i	i	?
COc1ccc(O)c(/C=N/NC(=O)c2ccc(N3CCCC3=O)cc2)c1	2.2µM	i	?	-71	?
CCOc1ccc(N2C(=O)CC(Sc3n[nH]c(-c4ccccc4)n3)C2=O)cc1 (stereo unspecified)	?	i	i	nt	?
CCc1c(C(=O)N/N=C/c2cccs2)nnn1-c1nonc1N	13µM	i	i	i	?
O=C(COc1cccc2ccccc12)NNC(=O)c1cnccn1	12.6µM	i	i	i	?
SMILES	RORg inh	PKM2 act	Six1-Eya2 inh	CtBP-E1A blk	VP16 counter
CN(C)c1ccc(C=c2c3cc(O)ccc3n3c2cc(-c2ccccc2)[n+]3C)cc1	nt	nt	-74	i	nt
C=CCNC(=S)N/N=C(\C)c1cccc(NC(C)=O)c1	3.55µM	i	i	nt	?
S=c1[nH]nc(-c2cc(-c3ccco3)[nH]n2)n1-c1ccccc1	13µM	i	i	i	i
Clc1ccc(CNc2ccc(CNc3ncn[nH]3)cc2)cc1	i	i	i	i	i
Cc1cccc(Cn2c(O)c(N=NC(=S)Nc3ccccc3F)c3ccccc32)c1	3.16µM	i	i	nt	5.01µM
Cc1ccc(S(=O)(=O)Cc2cc(F)c([N+](=O)[O-])cc2[N+](=O)[O-])cc1	i	i	i	i	6.3µM
Nc1cccc2c1C(=O)N(C(=O)/C=C/c1ccc(F)cc1)C2=O	12.6µM	i	i	-65.3	i
Cc1ccc(C)c(S(=O)(=O)N2CCN(C(=O)CCC(=O)c3cc(C)sc3C)CC2)c1	nt	nt	i	i	nt
CCCn1nnc(NC(=S)NC(=O)C(C)(C)C)n1	3.5µM	i	i	i	8.9µM
